Bioassay records: PubChem BioAssay, National Center for Advancing Translational Sciences (NCATS)
The list is not random: actives were taken first. Their share in the collection is about 10%.
Six1-Eya2 blk = blocks human Six1 binding to Eya2; AlphaScreen GST-Six1/His-Eya2 binding, biochemical; active compounds read low; Q15475+O00167; activity change, % (no concentration beside the values); 0.56% of 360,000 active; AID 651725; in the data active means activity change below about -65%; inconclusive means mostly about -30% to -63%
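Six1/Eya2 binding was read as AlphaScreen signal after compounds were pinned into GST-Six1 plus His-tagged Eya2 (5X stock 250/500 nM) in pH 8.0 Tris/NaCl/TCEP buffer, beads added, then incubated 1 h, 37 C, dark.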
CtBP-E1A inh = inhibitors of CtBP/E1A interaction; AlphaScreen GST-E1A/His-CtBP binding, 1536-well; active compounds read low; activity change, % (no concentration beside the values); AID 651724; 0.49% of 340,000 active; in the data active means activity change below about -65%; inconclusive means mostly about -30% to -63%
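Homogeneous bead-based format: GST-tagged E1A captured on glutathione donor beads, His-tagged CtBP on nickel acceptor beads; compounds precede bead addition by 2 h at 37 °C.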
BAZ2B inh = BAZ2B (human) inhibition; Q9UIF8; AlphaScreen BAZ2B-H3K14Ac peptide displacement; Potency, µM (top dose mostly 114 µM), hits mostly inhibitors; 4.4% of 360,000 active; further: nearly all actives have a fitted effect of over 60% in size
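BAZ2B 50 nM plus b-H3(5-23)K14Ac 50 nM, PBS pH 7.4/0.01% Tween-20, 30 min RT; compound added (max 110 uM), 30 min RT; streptavidin donor/Ni-chelate acceptor beads 10 ug/mL final, 20 min dark; AlphaScreen read.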
JMJD2A Tudor inh = inhibitors of human JMJD2A Tudor domain; AlphaScreen JMJD2A-Tudor / H3K4me3 peptide binding; Potency, µM (series often up to 114 µM), hits mostly inhibitors; 4.4% of 390,000 active; further: nearly all actives have a fitted effect of over 50% in size
G9a inh = blocks human histone lysine methyltransferase G9a | Q96KQ7 | G9a H3K9 monomethylation, AlphaScreen, 2 h | Potency, µM (titrated, usually from 102 µM), hits mostly inhibitors | 8.8% of 350,000 active | AID 504332; further: nearly all actives have a fitted effect of over 75% in size
Target sequence (Q96KQ7 913-1193 limits assumed): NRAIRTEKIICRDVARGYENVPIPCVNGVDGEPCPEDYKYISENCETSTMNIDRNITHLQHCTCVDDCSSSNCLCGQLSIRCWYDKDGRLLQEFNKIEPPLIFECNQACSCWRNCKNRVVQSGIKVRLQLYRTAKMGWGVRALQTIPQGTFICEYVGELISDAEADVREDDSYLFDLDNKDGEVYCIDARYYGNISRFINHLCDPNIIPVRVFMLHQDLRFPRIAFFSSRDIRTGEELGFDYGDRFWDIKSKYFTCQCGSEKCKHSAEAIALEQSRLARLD
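AlphaScreen read-out: biotin-H3K9 peptide (500 nM) methylation by 20 nM enzyme with 20 uM SAM, 2 h at room temperature after 15 min compound preincubation; anti-monomethyl H3K9 antibody plus donor/acceptor beads, 10 min dark.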
HP1b chromo inh = HP1-beta chromodomain-methylated histone interaction inhibition | P83916 | AlphaScreen HP1-beta / biotin-H3K9me3 peptide binding | Potency, µM (doses to about 114 µM), most hits filed as inhibitors | 0.56% of 390,000 active | AID 540317; further: nearly all actives have a fitted effect of over 70% in size
Target sequence (P83916 whole entry, looked up): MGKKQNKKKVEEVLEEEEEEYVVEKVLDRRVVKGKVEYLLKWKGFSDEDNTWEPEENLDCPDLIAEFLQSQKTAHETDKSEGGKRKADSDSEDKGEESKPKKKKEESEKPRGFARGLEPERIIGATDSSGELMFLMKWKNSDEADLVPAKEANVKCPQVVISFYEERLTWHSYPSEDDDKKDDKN
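HP1-beta protein (50 nM final) preincubated 30 min at room temperature with biotinylated H3(1-18)K9me3 peptide (50 nM) in PBS pH 7.4, 0.01% Tween-20, then compound added for 30 min. AlphaScreen streptavidin donor/nickel chelate acceptor beads (10 ug/mL final), 30 min dark, luminescence read.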
Hits are given with their value; – = inactive; ? = inconclusive; · = not tested or not shown; ! = not active in a repeat; [ ] = remark or other dose. Unless noted, the call rests on the fitted dose curve; in most records, active means well fitted inhibition curve with a large enough effect; inconclusive means small, poorly fitted or top-dose-only effect; inactive means no such curve, though single readings can be large or run the other way.

SMILES	Six1-Eya2 blk	CtBP-E1A inh	BAZ2B inh	JMJD2A Tudor inh	G9a inh	HP1b chromo inh
CC(C)c1ccc(NC(=O)c2cccn2-c2nnc(N3CCCCC3)s2)cc1	·	·	?	–	–	–
CCCS(=O)(=O)c1nc(S(=O)(=O)c2ccc(C)cc2)c(NCc2ccc3c(c2)OCO3)s1	–	–	–	–	39.8µM	–
Cc1ccc(-c2csc3ncnc(OCC(=O)NC(=O)NCc4ccco4)c23)cc1	–	–	?	–	56µM	–
Cc1cc(Cl)cc(C)c1OCCCCCn1ccnc1	–	–	32µM	?	?	–
O=C(NCc1ccccc1)C(C1CC1)n1c(-c2cccs2)nc2ccccc21 (stereo not given)	–	–	·	·	·	·
CN1CCN(CC(C)(C)NS(=O)(=O)c2ccccc2)CC1	–	–	·	–	·	–
COc1cccc(N2CCN(Cc3ncc(-c4ccccc4)o3)CC2)c1	?	–	–	–	?	–
Cc1nc(NC(=O)c2ccco2)sc1-c1csc(Nc2ccc(Cl)cc2Cl)n1	–	–	–	?	?	–
Cc1cc(-c2ccccc2)nc2cc(C(N)=O)nn12	–	?	–	–	28µM	–
O=c1cc(-c2ccccc2Cl)oc2c([N+](=O)[O-])c(O)cc(O)c12	?	·	?	–	50.1µM	–
COc1ccccc1Nc1nc(N)nc(CSc2nccn2C)n1	–	–	–	–	–	–
COc1ccc(NC(=O)CC2C(=O)N(c3ccc(OC)cc3)C(=O)N2C2CCCCC2)cc1 (stereo not given)	·	·	–	–	?	–
C/C(=N\NC(=O)c1nnn(-c2nonc2N)c1CN1CCCCCC1)c1ccc(Br)cc1	–	–	–	–	50µM	–
COc1cc(OC)c(NC(=O)Nc2ccc3c(c2)N(C)C(=O)c2ccccc2S3)cc1Cl	·	·	–	–	–	–
Cn1c(SCC(=O)Nc2ccc3c(c2)OCCO3)nnc1C(F)(F)F	–	–	–	–	?	–
COc1cc(CN2CCN(C(=O)c3cccc4ccccc34)CC2)cc(OC)c1O	–	–	50µM	22µM	6.3µM	?
O=C(N[C@@H](Cc1ccccc1)c1nc2ccccc2[nH]1)c1cc([N+](=O)[O-])ccc1Cl	–	·	–	–	10µM	–
O=C(O)Cn1cc(CN2CCOCC2)c2ccccc21	–	·	–	–	?	–
COc1ccc(CN(C(=O)c2ccco2)c2ccccc2)cc1	–	–	–	–	–	–
CN(CCOc1ccc(Br)cc1)CC(O)COc1ccc(C#N)cc1 (stereo not given)	–	–	–	–	–	–
CC1CCN(C(=O)Cn2cc(SCC(=O)NCc3ccccc3Cl)c3ccccc32)CC1	·	·	–	–	–	–
CCN(CC)CCN(C(=O)c1ccc2ccccc2c1)c1nc2cc3c(cc2s1)OCO3	–	–	?	?	40µM	–
COC(=O)c1scc(-c2ccc(C)cc2)c1S(=O)(=O)N1CCN(c2ccc(C(C)=O)cc2)CC1	·	·	–	–	–	–
COCCN1C(=O)c2oc3ccccc3c(=O)c2C1c1ccc(C(=O)OC)cc1 (stereo not given)	–	–	–	–	–	–
COC(=O)C1=C(C)Nc2[nH]c(=S)[nH]c(=O)c2C1c1ccc(OC)cc1 (stereo not given)	–	–	?	?	8.9µM	–
SMILES	Six1-Eya2 blk	CtBP-E1A inh	BAZ2B inh	JMJD2A Tudor inh	G9a inh	HP1b chromo inh
O=C(Cn1c(-c2ccco2)nc2ccccc21)N1CCCCC1	–	–	–	–	–[0.501 µM]	–
Cc1ccc(C(=O)NCC(=O)OCc2cc(=O)n3c(C)csc3n2)cc1	·	·	–	–	–	–
COc1ccc(CCNC(=O)CSC2=NS(=O)(=O)c3cc(Cl)ccc3N2)cc1OC	–	–	–	–	–	–
O=C1NN(c2cccc(Br)c2)C(=O)/C1=C\c1ccccc1	–	–	–	–	20µM	–
COC(=O)c1ccc(O)cc1	–	–	–	–	–	–
CC1CCCN(C2=C(NS(=O)(=O)c3ccc(Br)cc3)C(=O)c3ccccc3C2=O)C1 (stereo not given)	–	?	3.55µM	3.55µM	?	?
CNS(=O)(=O)c1cccc(C(=O)OC2CCCCC2=O)c1 (stereo not given)	–	–	–	–	12.6µM	–
COc1ccc(-c2[nH]ncc2/C=N\NS(=O)(=O)c2ccc(Cl)cc2)cc1	–	–	–	–	–[12.7 µM]	–
CC(=O)N1Cc2cc(C(=O)NCC(F)(F)F)nc(-c3cccc(-c4cc5ccccc5o4)c3)c2[C@H]1CCO	–	–	·	·	·	·
CCOc1cc(CNc2ncnc3nc[nH]c23)ccc1OC	–	–	–	–	?	–
CCOC(=O)N1CCN(C(=O)CCCCn2c(=S)[nH]c3ccsc3c2=O)CC1	–	–	–	?	32µM	–
Cn1cc([N+](=O)[O-])c(C(=O)Nc2ccc(-c3nc4ccccc4[nH]3)cc2)n1	–	–	?	56µM	–	–
COc1cccc(C2c3cc4c(cc3OC(N3CCOCC3)C2C)OCO4)c1O (stereo not given)	–	–	·	40µM	·	?
COc1ccc(/C=C(\C#N)C(=O)C(C)(C)n2cncn2)cc1	–	–	?	–	–[12.7 µM]	–
O=C(c1cc2ccc3cccnc3c2[nH]1)N1CCN(c2ccccc2)CC1	·	·	–	?	–	–
CCN(CC)CC(=O)Nc1ccc2c(c1)N(C(=O)CN(CC)CC)c1ccccc1CC2	–	–	–	–	56µM	–
O=S(=O)(NC1=NCCCCC1)c1ccc2sc(NS(=O)(=O)c3ccc4ccccc4c3)nc2c1	–	·	–	–	·	–
CC(OCC(O)CN(C)CCOc1ccccc1)c1ccc(Cl)cc1 (stereo not given)	–	–	?	3.55µM	?	?
CCCn1c(N)c(C(=O)CN(C)CC(=O)Nc2cc(C)ccc2C)c(=O)[nH]c1=O	–	–	–	–	50.1µM	–
CCOC(=O)C1CCN(S(=O)(=O)c2ccc(Cl)cc2)CC1	–	–	–	–	–	–
Cc1ccc(C)n1-c1cc(S(=O)(=O)N2CCOCC2)ccc1N1CCCC1	–	–	–	79µM	?	–
S=c1[nH]nc(-c2cnccn2)n1-c1ccccc1	–	–	?	32µM	?	–
Nc1nc(-c2ccccc2)c(CC(=O)O)s1	–	–	·	·	·	·
CCCCOC(=O)C1=C(C)Nc2ncnn2C1c1ccc(OC)c(OC)c1 (stereo not given)	–	–	?	–	50.1µM	–
O=C(OCCOCCOC(=O)Oc1ccccc1)Oc1ccccc1	–	–	·	–	·	–
SMILES	Six1-Eya2 blk	CtBP-E1A inh	BAZ2B inh	JMJD2A Tudor inh	G9a inh	HP1b chromo inh
Cn1c(=O)c(C(=O)COC(=O)c2cc(-c3ccco3)nc3ccccc23)c(N)n(CC2CC2)c1=O	·	·	?	·	6.3µM	·
COc1ccc(CNC(=O)C2CCCN2C(=O)Nc2cccc(Cl)c2)cc1 (stereo not given)	–	–	·	·	·	·
CC(=O)Nc1ccc(S(=O)(=O)N2CCN(C(=O)C3COc4ccccc4O3)CC2)cc1 (stereo not given)	–	–	–	–	–	–
NC(=O)CC(NC(=O)c1cccc(Br)c1)c1ccc(N2CCCCCC2)c([N+](=O)[O-])c1 (stereo not given)	–	–	?	?	·	–
NS(=O)(=O)c1ccc(CCNC(=O)CCCCCNc2nc(=S)[nH]c3ccccc23)cc1	·	·	–	·	50µM	·
O=c1nc(N2CCCCC2)nc(Nc2ccccc2)[nH]1	–	–	–	–	?	–
FC(F)(F)c1cnc2c(c1)[nH]c(=S)n2-c1ccc(Cl)cc1	–	–	–	–	–[0.501 µM]	–
O=C(COc1cccc2ccccc12)NNC(=O)Nc1ccccc1	–	–	–	–	?	–
